In PubChem BioAssay (NCI):
The panel holds about 79,000 compounds, 15% with a hit somewhere; the sample as a whole holds those more often. The source made the active and inactive calls. Rule as the data show it: active = growth inhibition above about 70%; inactive = the rest.

Key:
[1] = NCI Yeast Anticancer Drug Screen. Data for the rad52 strain (AID 147);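 also: 0% = growth of vehicle-treated control cultures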; details: S. cerevisiae rad52 mutant growth inhibition, hits give high values
Summary of the method: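 Compounds are applied to a genetically defined yeast strain lacking normal DNA damage repair, and inhibition of growth is expressed relative to cultures given vehicle only.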

[2] = NCI Yeast Anticancer Drug Screen. Data for the wt1 strain (AID 149);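 also: 0% = growth of vehicle-treated wt1 cultures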; details: S. cerevisiae wt1 strain (SPY 50644) growth inhibition, hits give high values
Summary of the method: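 The wt1 strain was treated with compounds, and growth was compared with vehicle-treated cultures to give inhibition.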

[3] = NCI Yeast Anticancer Drug Screen. Data for the rad50EPP+ strain (AID 151);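 also: 0% = growth of vehicle-treated control cultures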; details: S. cerevisiae rad50 mutant strain, hits give high values
Summary of the method: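 Compounds were applied to the rad50EPP+ yeast strain, which bears a defined DNA repair alteration, and growth inhibition was determined relative to vehicle-treated cultures.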

[4] = NCI Yeast Anticancer Drug Screen. Data for the mgt1 strain (AID 153); details: S. cerevisiae mgt1 mutant growth inhibition, hits give high values
Summary of the method: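 Strain: mgt1 yeast, one of a set carrying defined DNA damage repair or cell cycle control alterations. Compound-treated growth compared with vehicle.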

[5] = NCI Yeast Anticancer Drug Screen. Data for the rad50 strain (AID 155);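 also: 0% = growth of vehicle-only cultures of the same strain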; details: S. cerevisiae rad50 strain growth inhibition, hits give high values
Summary of the method: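 Cells are treated with compound, grown, and their growth is then scored against vehicle-only cultures of the same repair-deficient yeast strain.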

[6] = NCI Yeast Anticancer Drug Screen. Data for the mec2-1 strain (AID 157); details: S. cerevisiae mec2-1 strain, hits give high values
Summary of the method: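 Strain: mec2-1 (DNA repair/cell cycle alteration). Compound exposure, then growth measured; inhibition expressed relative to vehicle.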

[7] = NCI Yeast Anticancer Drug Screen. Data for the rad14 strain (AID 159);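 also: 0% = growth of vehicle-treated control cultures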; details: S. cerevisiae rad14 strain growth inhibition, hits give high values
Summary of the method: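 Readout: yeast growth inhibition, referenced to vehicle-only cultures. Strain bears a defined alteration in DNA damage repair.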

[8] = NCI Yeast Anticancer Drug Screen. Data for the CLN2oe strain (AID 163);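 also: 0% = growth of vehicle-only control cultures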; details: S. cerevisiae CLN2oe strain, hits give high values
Summary of the method: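 Growth of a genetically modified yeast strain is measured after compound exposure and compared with cultures given vehicle alone.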

[9] = NCI Yeast Anticancer Drug Screen. Data for the cln2 rad14 strain (AID 165);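 also: 0% = growth equal to vehicle treated cultures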; details: S. cerevisiae cln2 rad14 strain, hits give high values
Summary of the method: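 Compounds are applied to the cln2 rad14 yeast strain, and growth is then compared with that of vehicle-treated cultures to give inhibition.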

[10] = NCI Yeast Anticancer Drug Screen. Data for the bub3 strain (AID 167); details: S. cerevisiae bub3 mutant strain, hits give high values
Summary of the method: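 Part of a panel of yeast mutants defective in DNA damage repair or cell cycle regulation. Each strain is grown with compound, and inhibition is calculated relative to solvent-treated cultures.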

[11] = NCI Yeast Anticancer Drug Screen. Data for the wt2 strain (AID 169);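 also: 0% = growth of vehicle-treated yeast cultures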; details: S. cerevisiae wt2 strain growth inhibition, hits give high values
Summary of the method: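 This strain belongs to a panel of yeast strains with defined genetic alterations in DNA damage repair or cell cycle control. Compounds are applied, and growth inhibition is measured against vehicle-treated cultures.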

[12] = NCI Yeast Anticancer Drug Screen. Data for the mlh1 strain (AID 171);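 also: 0% = growth of vehicle-treated control cultures of the same strain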; details: S. cerevisiae mlh1 strain growth inhibition, hits give high values
Summary of the method: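 Growth of the mutant yeast strain after compound exposure, expressed as inhibition relative to vehicle-only controls.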

[13] = NCI Yeast Anticancer Drug Screen. Data for the sgs1 strain (AID 173);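 also: 0% = growth of vehicle-only control cultures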; details: S. cerevisiae sgs1 mutant, hits give high values
Summary of the method: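 Growth of a yeast strain bearing a defined genetic alteration is measured after compound treatment. Inhibition is expressed relative to vehicle-only controls.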

[14] = NCI Yeast Anticancer Drug Screen. Data for the mlh1 rad18 strain (AID 175); details: S. cerevisiae mlh1 rad18 strain growth inhibition, hits give high values
Summary of the method: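 Read-out is yeast growth inhibition, calculated against vehicle-only controls. The compound was applied to a strain engineered with DNA damage repair alterations.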

[15] = NCI Yeast Anticancer Drug Screen. Data for the rad18 strain (AID 177); details: S. cerevisiae rad18 mutant growth inhibition, hits give high values
Summary of the method: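 Growth of the mutant yeast strain after compound exposure, normalised to vehicle-only cultures.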

[16] = at 5.0 µM (retest, dose inferred, filed as 0.5)
[17] = at 50.0 µM (retest, dose inferred, filed as 5.0)

Measured: growth inhibition

CC(=O)OCC(C)Cc1cc2c(cc1Br)OCO2 (stereo not given)
inactive: [1]; at 1.2 µM -6% | [1]; at 3.7 µM -11% | [1]; at 11.0 µM -8% | [1]; at 33.0 µM -3% | [1]; at 100.0 µM 19% | [2]; at 1.2 µM 1% | [2]; at 3.7 µM -5% | [2]; at 11.0 µM 6% | [2]; at 33.0 µM -2% | [2]; at 100.0 µM -13% | [3]; at 1.2 µM -9% | [3]; at 3.7 µM -6% | [3]; at 11.0 µM 16% | [3]; at 33.0 µM 18% | [3]; at 100.0 µM 33% | [4]; at 1.2 µM -3% | [4]; at 3.7 µM -9% | [4]; at 11.0 µM -8% | [4]; at 33.0 µM -9% | [4]; at 100.0 µM 16% | [5]; at 1.2 µM -16% | [5]; at 3.7 µM -19% | [5]; [16] 2% | [5]; at 11.0 µM -23% | [5]; at 33.0 µM -13% | [5]; [17] 19% | [5]; at 50.0 µM 31.6% | [5]; at 100.0 µM 38% | [6]; at 1.2 µM -3% | [6]; at 3.7 µM -4% | [6]; [16] 0% | [6]; at 11.0 µM -6% | [6]; at 33.0 µM -11% | [6]; [17] 37% | [6]; at 50.0 µM 3.8% | [6]; at 100.0 µM -10% | [7]; at 1.2 µM 4% | [7]; at 3.7 µM -3% | [7]; at 11.0 µM 9% | [7]; at 33.0 µM 12% | [7]; at 100.0 µM 56% | [8]; at 1.2 µM -7% | [8]; at 3.7 µM -9% | [8]; at 11.0 µM -16% | [8]; at 33.0 µM -16% | [8]; at 100.0 µM -15% | [9]; [16] -1% | [9]; [17] 12% | [9]; at 50.0 µM 4.65% | [10]; at 1.2 µM -2% | [10]; at 3.7 µM 3% | [10]; [16] 7% | [10]; at 11.0 µM 2% | [10]; at 33.0 µM 2% | [10]; [17] 43% | [10]; at 50.0 µM 19.8% | [10]; at 100.0 µM 21% | [11]; at 1.2 µM -1% | [11]; at 3.7 µM 0% | [11]; at 11.0 µM 7% | [11]; at 33.0 µM 20% | [12]; at 1.2 µM -21% | [12]; at 3.7 µM -8% | [12]; at 11.0 µM -10% | [12]; at 33.0 µM -11% | [12]; at 100.0 µM 62% | [13]; at 1.2 µM -66% | [13]; at 3.7 µM -14% | [13]; at 11.0 µM 3% | [13]; at 33.0 µM 15% | [14]; [16] 1% | [15]; at 1.2 µM -9% | [15]; at 3.7 µM -8% | [15]; at 11.0 µM -10% | [15]; at 33.0 µM -10% | [15]; at 100.0 µM 13%
active: [11]; at 100.0 µM 89% | [13]; at 100.0 µM 78% | [14]; [17] 70% | [14]; at 50.0 µM 78.8%
